Assay results reported in PubChem BioAssay AID588345 (Broad Institute, 2011).
Hit rate of the full screen: of about 1,300 compounds, about 850 (65%) were called active. Not shown: some 1% with an inconclusive outcome. No rule for the calls is given here. So high a share suggests a set chosen from earlier hits. A selection follows. Entries with a potency or affinity are not part of this list.

Each compound was assayed against Dual specificity tyrosine-phosphorylation-regulated kinase 1A (Rattus norvegicus) (UniProt Q63470) (assay: rat Dyrk1A kinase inhibitors, dose response, biochemical, cherry-pick, plate reader, 2124-01 (AID 588345)). Settings: Dyrk1A kinase biochemical assay; series mostly up to 12 µM; activity change, negative = inhibition: at the top concentration.

Activity change, negative = inhibition, inactive:
Cc1cc(=O)oc2ccc(OC(=O)c3cccc(S(=O)(=O)N4CCOCC4)c3)cc12 18.6%
COc1cccc(Nc2nc(NCCO)c3ccccc3n2)c1 -31.2%
CCc1cc2c(NC3CCCC3)ncnc2s1 12.8%
CCCCCC1CC(CC(C)C(=O)Nc2nncs2)C(=O)O1 (centres undefined) -3.8%
CCC(C)NC(=O)C1CCCN(S(=O)(=O)c2ccc3c(c2)CC(C)N3C(=O)C2CC2)C1 (centres undefined) -4.01%
Clc1ccc(C2CC(c3cccs3)n3ncnc3N2)c(Cl)c1 (centres undefined) 17%
O=C(Cn1c(-c2cncs2)nc2ccccc21)NCc1ccccc1 -0.95%
Cn1c(=O)[nH]c2cc3ccccc3cc21 -26.9%
S=c1sc2ccccc2n1CCc1ccncc1 18.3%
COc1ccc(N(CC(=O)Nc2ccc3c(c2)OCCO3)S(=O)(=O)c2c(C)nn(C)c2C)cc1 -4.22%
CC(C)(C)C1=Nn2c(nnc2-c2ccccc2F)SC1 9.33%
O=C(Nc1ccc2cn[nH]c2c1)c1c(Cl)cccc1Cl -27.4%
COc1ccc(N/C=C2\C(=O)CCc3c2oc2cc(Cl)c(O)c(Cl)c32)cc1 3.91%
Oc1c(Cl)c(Cl)c2ncccc2c1Cl 1.52%
Oc1cccc2c(-c3nn[nH]n3)ccnc12 -23.7%
Fc1ccccc1-c1nc(-c2ccc(-c3nn[nH]n3)cc2)no1 -18.5%
COc1ccc(-c2cn[nH]c2C)cc1 5.41%
Cc1cc(C)c(CN2CCN(C(=O)Cn3ccc(N)nc3=O)CC2)c(C)c1 -5.75%
CCCCCCCCCCCCN1[C@@H](CC(=O)OC)c2cc(C(F)(F)F)ccc2S1(=O)=O -2.65%
CC(=O)c1cccc(NC(=O)Nc2ccc3c(c2)N(C)C(=O)CS3)c1 -33.8%
CSc1nnc(-c2cc3c(-c4ccccc4)nn(C)c3s2)n1C -1.21%
Cn1cnc2c(=O)sc3ccccc3c21 12.6%
O=C(C1CC(=O)N(C2CCCC2)C1)N1CCN(c2ccc(F)cc2)CC1 (centres undefined) -6.71%
c1csc(CNc2ncnc3ccc(-c4ccc5c(c4)OCCO5)cc23)c1 -0.763%
O=C(NCc1ccccc1)C1=C[C@H](c2ccccc2)C[C@H](OCc2ccc(CO)cc2)O1 -7.49%
c1ccc(-c2nnc(CSc3ccc4c(c3)OCCO4)o2)cc1 -3.53%
O=[N+]([O-])c1ccc2c(c1)C(=NO)c1cc(F)ccc1-2 -3.6%
O=C(O)CCC(=O)Nc1ccc(N2CCCCCC2)cc1 8.95%
Cc1cccc(Nc2nc(N)c([N+](=O)[O-])c(N3CCC(C)CC3)n2)c1 -14.7%
CCC1NC(C(=O)O)Cc2c1[nH]c1ccccc21 (centres undefined) -58%
COC(=O)c1nccc2c1[nH]c1ccccc12 -5.75%
CC(C)C[C@H]1COCCS(=O)(=O)N1Cc1ccc(Cl)c(Cl)c1 5.26%
CCOC(=O)Cn1c(-c2cccnc2Cl)nc2ccccc21 0.621%
O=C(CN1CCOCC1)Nc1nc2ccc([N+](=O)[O-])cc2s1 3.97%
CC1CCc2nc(NC(=O)CN3CCN(Cc4ccc5c(c4)OCO5)CC3)sc2C1 (centres undefined) -4.24%
CC1CCc2nc(NC(=O)c3ccc(N4C(=O)CCC4=O)cc3)sc2C1 (centres undefined) 7.56%
Cc1noc(C)c1-c1ccc2ncnc(NC(C)c3ccco3)c2c1 (centres undefined) 8.27%
O=C(Nc1cccc(Cl)c1)ON=C1c2ccccc2-c2ccccc21 3.04%
CCC(=O)Nc1c(C#N)c2nc3ccccc3nc2n1-c1ccccc1C 4.55%
Cc1ccc(NC(=S)Nc2ccc3cn[nH]c3c2)cc1 5.74%
COc1ccc2c(c1)C(=O)N1[C@H]3c4cc(C)ccc4OC[C@@H]3[C@H](c3ccccc3)[C@]1(C)C(=O)N2 11.7%
Cc1c(C(=O)O)sc2nc(-c3cccs3)cc(C(F)(F)F)c12 7.06%
O=C1CCCC2=C1Sc1ccc(Cl)cc1N2 4.76%
O=C1c2ccccc2S(=O)(=O)N1Cc1nnc(-c2ccccc2Br)o1 7.82%
CC(C)=CCc1cc(-c2oc3cc(O)cc(O)c3c(=O)c2O)ccc1O -82.8%
O=C(Nc1ncc2c(n1)-c1ccccc1CC2)c1ccc(Cl)cc1 -60.6%
CCOCCCNC(=O)C(NC(=O)c1ccc(=O)[nH]c1)c1ccc(Cl)cc1 (centres undefined) 14.2%
Cc1cccc(C(C)n2nnc3ccccc32)c1O (centres undefined) 12.8%
O=c1oc(-c2ccc(O)c(O)c2)cc2cc(O)cc(O)c12 16%
O=c1cc(-c2ccc(O)cc2)oc2c(O)c(O)c(O)c(O)c12 -19.7%
CN(C)CCCOC(=O)COc1ccc(Br)cc1 8.36%
CCn1c(NC(=O)c2ccccc2)c(-c2cccs2)c(=O)c2ccccc21 10.9%
CCN(CC)C(=O)Oc1ccc2c(c1)O/C(=C\c1ccco1)C2=O 8.84%
O=c1cc(-c2ccco2)oc2c1ccc1ccccc12 -51.9%
COc1cc(/C=C2\SC(N)=NC2=O)ccc1O -2.03%
OC(c1cc(C(F)(F)F)nc2c(Cl)cc(Cl)cc12)C1CCCCN1 (centres undefined) -7.03%
O=C(O)c1cccc2c1/C(=N/O)c1ccccc1-2 5.06%
CCn1c2ccccc2c2nc3cc(C(=O)O)ccc3nc21 0.717%
COc1ccc(NC(=S)N(CCc2c(C)[nH]c3ccccc23)Cc2cccnc2)cc1 8.34%
S=C(Nc1cccnc1)Nc1cccc2cnccc12 15.1%
Cc1cc2nncn2c2ccccc12 -2.5%
COc1ccc(NC(=O)N(C)C[C@H]2Oc3c(NS(=O)(=O)c4cccs4)cccc3C(=O)N([C@@H](C)CO)C[C@@H]2C)cc1 -6.15%
C[C@@H]1C=C(C(=O)NCc2nc3ccccc3[nH]2)O[C@H](OCCCCO)C1 -1.23%
O=C1CN(C(=O)C2CCC(=O)N(CCc3ccc(Cl)cc3)C2)CCN1 (centres undefined) -3.16%
COc1ccc2oc(N)c(C=O)c(=O)c2c1 15.7%
COc1ccc2nc(C)c3c(c2c1)OC(C(C)(Cl)Br)C3 (centres undefined) 0.503%
c1cnc2ncc3sccc3c2c1 1.55%
O=c1c(O)c(-c2ccccc2)oc2cc(O)cc(O)c12 -30.9%
O=c1c(O)c(-c2cc(O)c(O)c(O)c2)oc2cc(O)cc(O)c12 -91.1%
Cc1cccc(CNc2ncnc3ccc(-c4ccc5c(c4)OCO5)cc23)c1 -5.35%
O=C(CN1CCOCC1)Nc1nc2ccc(F)cc2s1 0.711%
COc1ccc(OC)c(N=c2oc3cc(O)ccc3cc2C(N)=O)c1 19%
NC(=O)c1cc2ccc(O)cc2oc1=Nc1ccccc1 -0.226%
COc1ccc2nc(-n3c(O)c(C4=c5ccccc5=NC4=O)[nH]c3=S)sc2c1 -2.12%
